Compounds with a hit are over-represented: about 2.8% of the library has one in this group of screens.
KDM5B inhibitor: Primary screen for KDM5B Histone Demethylases FDH-coupled qHTS. Lysine-specific demethylase 5B (Homo sapiens), Q9UGL1. KDM5B demethylase, FDH-coupled NADH fluorescence (FDH is formaldehyde dehydrogenase). Potency, µM (top dose mostly 57.7 µM), most hits filed as inhibitors. 220,000 compounds, 2.6% hits. AID 1347165, 2019; active means well fitted inhibition curve with a large enough effect; inconclusive means small, poorly fitted or top-dose-only effect; inactive means no such curve, though single readings can be large or run the other way; further: potency means the concentration at half of the fitted maximal effect; 0% is about no effect; nearly all actives have a fitted effect of over 70% in size
Target sequence (Q9UGL1 whole entry, looked up): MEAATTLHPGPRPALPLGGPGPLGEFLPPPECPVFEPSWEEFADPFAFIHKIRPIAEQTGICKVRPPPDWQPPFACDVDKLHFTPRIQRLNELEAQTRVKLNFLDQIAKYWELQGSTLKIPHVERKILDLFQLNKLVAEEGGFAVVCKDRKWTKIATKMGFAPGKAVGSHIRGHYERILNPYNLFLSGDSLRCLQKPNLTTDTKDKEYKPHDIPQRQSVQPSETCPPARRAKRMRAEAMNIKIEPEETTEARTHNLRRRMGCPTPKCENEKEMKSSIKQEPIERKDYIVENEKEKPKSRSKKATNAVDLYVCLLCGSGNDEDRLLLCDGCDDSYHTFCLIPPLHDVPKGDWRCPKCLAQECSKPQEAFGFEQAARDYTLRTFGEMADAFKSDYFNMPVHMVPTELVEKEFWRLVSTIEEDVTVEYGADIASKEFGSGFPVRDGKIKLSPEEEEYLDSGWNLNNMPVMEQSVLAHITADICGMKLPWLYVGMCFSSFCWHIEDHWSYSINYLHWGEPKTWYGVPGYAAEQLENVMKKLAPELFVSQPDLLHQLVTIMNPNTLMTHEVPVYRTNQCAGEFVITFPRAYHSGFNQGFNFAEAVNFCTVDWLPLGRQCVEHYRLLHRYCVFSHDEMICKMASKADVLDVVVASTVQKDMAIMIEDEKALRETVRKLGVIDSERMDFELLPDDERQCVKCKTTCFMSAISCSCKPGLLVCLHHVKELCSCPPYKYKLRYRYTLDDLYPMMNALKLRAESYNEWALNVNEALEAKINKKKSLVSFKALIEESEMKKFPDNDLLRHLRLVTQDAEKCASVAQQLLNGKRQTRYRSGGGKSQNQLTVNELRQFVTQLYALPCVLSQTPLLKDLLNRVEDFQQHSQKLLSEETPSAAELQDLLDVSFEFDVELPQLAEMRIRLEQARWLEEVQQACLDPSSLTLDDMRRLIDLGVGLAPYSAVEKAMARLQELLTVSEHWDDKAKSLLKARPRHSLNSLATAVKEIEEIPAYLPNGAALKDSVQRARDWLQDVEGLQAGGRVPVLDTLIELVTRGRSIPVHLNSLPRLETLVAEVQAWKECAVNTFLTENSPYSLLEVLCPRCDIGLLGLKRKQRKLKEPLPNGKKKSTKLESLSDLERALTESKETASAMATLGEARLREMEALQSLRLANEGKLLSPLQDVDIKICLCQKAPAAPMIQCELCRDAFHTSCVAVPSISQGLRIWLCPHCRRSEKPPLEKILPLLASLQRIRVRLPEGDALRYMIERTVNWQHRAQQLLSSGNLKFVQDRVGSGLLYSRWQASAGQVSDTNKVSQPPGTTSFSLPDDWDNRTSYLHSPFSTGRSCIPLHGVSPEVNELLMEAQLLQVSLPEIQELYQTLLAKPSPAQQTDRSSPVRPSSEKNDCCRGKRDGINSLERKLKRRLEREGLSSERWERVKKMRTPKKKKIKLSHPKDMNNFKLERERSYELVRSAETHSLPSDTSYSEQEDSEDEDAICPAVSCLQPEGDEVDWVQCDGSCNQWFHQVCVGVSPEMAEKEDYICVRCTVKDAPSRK
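qHTS format, multiple compound concentrations. Buffer 50 mM HEPES pH 7.5/0.01% Tween-20; 200 nM KDM5BΔAP final; 10 min compound preincubation; substrate-mix levels 12.5 µM peptide, 25 µM α-KG, 0.25 mM NAD⁺; 30 min RT; ΔRFU.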
IP6K1 inhibitor: Primary qHTS assay for small molecule inhibitors of Inositol hexaphosphate kinase 1 (IP6K1) | IP6K1 kinase, ADP-Glo luminescence, 2 h; stronger effect = lower value | activity change, % (series mostly up to about 58 µM) | 140,000 compounds, 0.81% hits | AID 1645851, 2021; in the data active means activity change below about -25%; further: on the % scale 0 is the no-effect control and ±100 the full control effect
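ADP-Glo luminescence measures ADP made by human IP6K1 during a 2 h RT reaction with ATP/IP6 (mix at 1.3 mM/130 uM); top library doses 57.5 and 19.1 uM final.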
* marks the source's active call; other numbers are inactive results.

For C=C(C)CN1CCN(CCc2ccccc2)CC1 the results were KDM5B inhibitor inactive.
C[C@@H]1C(=O)O[C@H]2[C@H]1CC[C@@]1(C)Cc3sc(NC(=O)c4c(F)cccc4F)nc3[C@@H](C)[C@H]21 was read as KDM5B inhibitor inconclusive and IP6K1 inhibitor -12.4.
`Cc1ccc(C(=O)C(C)OC(=O)c2c(C)noc2C)cc1C` (stereo not drawn) gave KDM5B inhibitor inactive.
CN(C)CCNC(=O)c1ccc(-c2ccc(N3CCCCCC3)nc2)cc1 was read as KDM5B inhibitor 25.1µM* and IP6K1 inhibitor -6.3.
For CN(C)C(=O)c1ccc(-c2nnc3ccc(NC(=O)C4CCC4)cn23)cc1 the results were KDM5B inhibitor 22.4µM* and IP6K1 inhibitor -2.8.
Screening COc1cccc(Nc2ccnc(N3CCN([S+](=O)([O-])c4c(C)noc4C)CC3)n2)c1 returned IP6K1 inhibitor 12.8.
`CCc1ccc(N2CC(c3noc(-c4ccc(OC)c(F)c4)n3)CC2=O)cc1` (stereo not drawn) gave KDM5B inhibitor 31.6µM* and IP6K1 inhibitor 33.7.
For COC(=O)CNC(=O)c1cc(Br)cn2ccnc12 the results were KDM5B inhibitor 31.6µM* and IP6K1 inhibitor -7.7.
Screening CCOc1cc(=O)n2c(c1C(=O)NCCOC)CCCCC2 returned KDM5B inhibitor inactive and IP6K1 inhibitor -17.5.
For O=C(c1ccccc1)N1CCN(Cc2ccccc2-c2ccccc2F)CC1 the results were IP6K1 inhibitor -4.7.
For CCOC(=O)c1ccc2c(c1)[C@@H]1C=CC[C@@H]1[C@H](c1cccc(OC)c1OC)N2 the results were KDM5B inhibitor inconclusive and IP6K1 inhibitor -1.0.
For c1ccc2cc(-c3noc([C@@H]4Cc5nc[nH]c5CN4CC4CCCCC4)n3)ccc2c1 the results were KDM5B inhibitor 28.2µM* and IP6K1 inhibitor 11.4.
Screening COc1ccc(NC(=O)c2cccc3c2CCN3C(=O)Nc2ccc(F)cc2)c(C)c1 returned KDM5B inhibitor inactive and IP6K1 inhibitor -8.0.
Screening CNC(=O)[C@@H]1CN(C(=O)c2cc3ccc(OC)cc3[nH]2)C[C@H]1c1n[nH]c(C)n1 returned KDM5B inhibitor inconclusive and IP6K1 inhibitor 3.1.
Screening COC(=O)C1=C(C(=O)c2ccc(C)cc2)C(c2cccc(F)c2)n2nnnc2N1 (stereo not drawn) returned KDM5B inhibitor inactive.
`c1ccc(CCc2nc3nccc(-c4cccnc4)n3n2)cc1` gave KDM5B inhibitor inactive and IP6K1 inhibitor -8.4.
For CN1CC[C@H](c2nnc(-c3ccccc3)o2)C1 the results were KDM5B inhibitor inconclusive and IP6K1 inhibitor -1.7.
Cc1ccc(CNC(=O)Cn2c(N3CCc4ccccc4C3)nc(C)cc2=O)cc1 was read as KDM5B inhibitor 28.2µM* and IP6K1 inhibitor 28.6.
Cc1cccc(-c2noc([C@@H]3Cc4nc[nH]c4CN3Cc3ccc(C(=O)O)cc3)n2)c1 was read as KDM5B inhibitor 31.6µM* and IP6K1 inhibitor -8.5.
Screening O=C(Cc1ccccc1)NC1CCN(c2ccc3nnc(C4CC4)n3n2)CC1 returned IP6K1 inhibitor -1.7.
`O=C(NCc1nnc2c(-c3nc(C4CC4)no3)cccn12)C1CC1` gave KDM5B inhibitor 22.4µM* and IP6K1 inhibitor 3.4.
Screening Cc1cc(C[C@@H]2COC[C@@H]2NC(=O)c2cc(C)oc2-c2ccccc2)on1 returned KDM5B inhibitor 28.2µM* and IP6K1 inhibitor 14.3.
For CC(C)CCN1CCn2c(nn(-c3ccc(C(F)(F)F)cc3)c2=O)C1 the results were KDM5B inhibitor inactive and IP6K1 inhibitor 13.9.
`COc1cccc(-c2cc3c(=O)n(CCNC(=O)c4cc(F)cc(F)c4)ccn3n2)c1` gave KDM5B inhibitor inactive and IP6K1 inhibitor -12.0.
For COC(=O)CNC(=O)c1cc(-c2ccc(Cl)cc2Cl)c2cnn(C)c2n1 the results were KDM5B inhibitor inconclusive and IP6K1 inhibitor -7.1.
C[S+](=O)([O-])CCn1ncc2cc(OCC3CCN(c4ncccn4)CC3)ccc21 was read as KDM5B inhibitor 35.5µM* and IP6K1 inhibitor 4.5.
For O=C(COCc1cc(-c2cccs2)on1)NCCN1CCCCCC1 the results were KDM5B inhibitor inactive.
O=C(c1cc[nH]c(=O)c1)N1CC(F)(F)C[C@H]1c1nc(C2CC2)no1 was read as KDM5B inhibitor 28.2µM* and IP6K1 inhibitor -2.2.
Screening O=C(NC[C@H]1O[C@@H](CC(=O)N2CCN(c3ccccn3)CC2)[C@H](O)[C@@H]1O)Nc1ccccc1 returned KDM5B inhibitor inconclusive and IP6K1 inhibitor -2.5.
CN1CCC2(C1)CN(Cc1ccccc1)c1ccc(C(=O)NC3CCC(O)CC3)cc12 (stereo not drawn) was read as KDM5B inhibitor 39.8µM* and IP6K1 inhibitor 9.8.
O=C(Nc1ccc(Cl)cc1)N1Cc2[nH]cnc2C[C@H]1c1nc(-c2ccc(F)c(Cl)c2)no1 was read as KDM5B inhibitor inactive and IP6K1 inhibitor -11.9.
O=C(c1cn2ccsc2n1)N1CC[C@@H](c2ccc3c(c2)OCO3)[C@H](O)C1 was read as KDM5B inhibitor inactive and IP6K1 inhibitor 3.1.
`Cc1nsc(N)c1C(=O)OCc1csc(-c2ccccc2)n1` gave KDM5B inhibitor inactive.
For COCCNC(=O)c1c(C)sc2ccn(Cc3ccc(F)cc3)c(=O)c12 the results were KDM5B inhibitor inactive and IP6K1 inhibitor -0.1.
Screening COc1ccc(C2C(C(C)=O)=C(O)C(=O)N2c2cccc(OC)c2)cc1 (stereo not drawn) returned KDM5B inhibitor inactive.
Screening Cc1cc(=O)n(CC(=O)Nc2ccc(Cl)cc2)c(N2CCc3ccccc3C2)n1 returned KDM5B inhibitor inconclusive and IP6K1 inhibitor 17.4.
O=C(NCCN1CCCCC1)c1nnn2cc(-c3ccccc3)[nH]c(=O)c12 was read as KDM5B inhibitor inactive and IP6K1 inhibitor -13.7.
Screening COc1ccccc1Nc1ccnc(N2CCCC(C(=O)NCCc3ccccc3F)C2)n1 (stereo not drawn) returned IP6K1 inhibitor 13.5.
For COc1ccc(-c2nc3cnccn3c2NCCC(=O)N2CCCCCC2)cc1 the results were KDM5B inhibitor 28.2µM* and IP6K1 inhibitor 3.8.
For CCOCCCNC(=O)c1nnn2cc(-c3ccccc3)[nH]c(=O)c12 the results were KDM5B inhibitor 28.2µM* and IP6K1 inhibitor -3.9.
For Cc1ccc(-n2c3c(c(=O)[nH]c2=O)CN(Cc2ccco2)CN3)cc1C the results were KDM5B inhibitor inactive.
`O=C(NCc1nnc2ccc(-c3ccc(Cl)cc3)nn12)c1ccc(Cl)s1` gave KDM5B inhibitor 5.01µM* and IP6K1 inhibitor 7.6.
`OCCc1nc2ccccc2s1` gave KDM5B inhibitor inactive.
COc1ccccc1C(=O)NC1CCN(c2ccc3nnc(-c4ccccc4)n3n2)CC1 was read as IP6K1 inhibitor -5.3.
Cn1c(=O)c2c(nc(SCCCC#N)n2Cc2ccc(Cl)c(Cl)c2)n(C)c1=O was read as KDM5B inhibitor inactive.
Screening Cc1nc(-c2cccc(Cl)c2)n(Cc2nc(-c3ccc(OC(C)C)cc3)oc2C)c(=O)c1CCO returned KDM5B inhibitor 11.2µM* and IP6K1 inhibitor 3.3.
`CN(Cc1ccccc1)C(=O)CSc1nnc(COc2ccc(Cl)cc2)n1C` gave KDM5B inhibitor inactive.
Screening CC(C)CNc1ccc2nnc(-c3ccc(F)cn3)n2n1 returned KDM5B inhibitor 31.6µM* and IP6K1 inhibitor -7.4.

Compound activity: PubChem, National Center for Advancing Translational Sciences (NCATS)
